BoNT-F LC inh: BoNT/F light chain protease inhibitors, primary screen, biochemical, flow cytometry, MLPCN library. Botulinum neurotoxin type F light chain protease (Clostridium botulinum). Multiplex microsphere protease cleavage assay. inhibition, % at 10 µM. actives 0.22% (n = 360,000). AID 588497, 2011; in the data active = inhibition above about 35%, passing the limit was not always enough; inconclusive = no clear call, values can overlap the other calls; also: plate controls were buffer without enzyme for full effect and enzyme alone for no effect
BoNT-A LC inh2: BoNT/A light chain protease inhibitors, primary screen, biochemical, flow cytometry, MLPCN library; Botulinum neurotoxin type A light chain protease (Clostridium botulinum A str. ATCC 3502); multiplex microsphere protease substrate cleavage; inhibition, % at 10 µM; actives 0.17% (n = 360,000); also: plate controls were buffer without enzyme for full effect and enzyme alone for no effect
Bead autofluor: counter-screen for toxin protease inhibitors: compound fluorescence; compound autofluorescence counterscreen, microsphere flow cytometry; active compounds read high; fluorescence intensity (no concentration beside the values); actives 3.1% (n = 360,000); in the data active = fluorescence intensity above about 16000; inconclusive = no clear call, values can overlap the other calls
Anthrax LF inh2: Bacillus anthracis LF protease inhibitors, primary screen, biochemical, multiplex microsphere, MLPCN library. multiplex microsphere protease cleavage assay. inhibition, % at 10 µM. actives 0.12% (n = 360,000); also: plate controls were buffer without enzyme for full effect and enzyme alone for no effect
GDH-TPI inh: GDH-TPI coupling enzyme inhibitors, primary screen, artefact control for M. tuberculosis FBA inhibitor project, biochemical, absorbance, full deck. GDH-TPI coupled enzyme counterscreen, NADH absorbance. inhibition, % at 4.8 µM. actives 1.2% (n = 360,000). AID 588335, 2011; in the data active = inhibition above about 30%;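 also: 0% = DMSO wells and 100% = wells lacking the enzyme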
Mtb FBA inh: Mtb FBA enzyme inhibitors, primary screen, biochemical, fluorescence, strain H37Rv; actives 2.3% (n = 360,000); purified M. tuberculosis FBA, fluorescence read-out; AID 588726, 2011; Fructose-bisphosphate aldolase (Mycobacterium tuberculosis (strain ATCC 25618 / H37Rv)), …; inhibition, % at 1 µM; in the data active = inhibition above about 27%;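 also: 0% = vehicle and 100% = reference inhibitor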
Starred values were filed as active, the others as inactive; u = inconclusive; x = no result shown; + = active, no number. Shown are actives, neighbours in structure and some others; about 6.7% of the full set was active somewhere. Rule as the data show it, unless noted: active = inhibition above about 30%; inconclusive = no clear call, values can overlap the other calls; inactive = below that.

SMILES | BoNT-F LC inh | BoNT-A LC inh2 | Bead autofluor | Anthrax LF inh2 | GDH-TPI inh | Mtb FBA inh
Cn1c(=O)cc(OCCCC(=O)N2CCCCC2)c2ccccc21 | -1.8 | -0.8 | 22743* | -2.4 | -12.8 | 1.5
CC(C)OCCCn1c(-c2ccco2)nc2nc3ccccc3nc21 | 2.4 | 7.5 | 11246 | 7.1 | 36.0* | +
CCc1sc(C(=O)Nc2ccc3nc(C)sc3c2)cc1C | 8.4 | -0.2 | u | 1.8 | 3.5 | 1.7
CC1Oc2ccccc2N(CC(=O)N2CCCCC2)C1=O (stereo unspecified) | 3.1 | 2.2 | 3603 | 1.4 | 8.2 | 6.6
CCOc1c2ccc(C(=O)NCc3ccccc3OC)cc2nn1CC | -5.2 | -1.4 | 3297 | -3.9 | -1.2 | 46.8*
COc1ccc(NC(=O)C2CCCN(S(=O)(=O)c3ccc(-n4cnnn4)cc3)C2)cc1 (stereo unspecified) | 6.3 | -1.0 | 3070 | 1.1 | 1.1 | -0.7
CNC(=O)/C(C#N)=C/c1c(N2CC(C)OC(C)C2)nc2ccccn2c1=O (stereo unspecified) | 7.8 | 0.2 | 2516 | 1.6 | 12.5 | 123.9*
O=C(Nc1ccc2nc(-c3ccc(Br)o3)[nH]c2c1)c1cccs1 | 0.6 | 0.3 | 2595 | -0.7 | 32.5* | 0.8
O=C1NC(=Nc2ccccc2Cl)S/C1=C\c1ccc(C(=O)O)cc1 | -0.1 | -4.3 | 3816 | -15.7 | 41.2* | -2.2
Cc1c(NC(=O)CSc2nnc(C(C)Oc3ccc(Cl)cc3)n2-c2ccccc2)c(=O)n(-c2ccccc2)n1C (stereo unspecified) | 14.8 | 10.9 | 18398* | -12.1 | 8.1 | -4.1
CCOC(=O)CSc1nc(-c2ccccn2)ncc1OC | 7.9 | -1.9 | 4516 | -4.0 | -2.5 | -2.3
c1ccc2c(CN3CCCCCCC3)c[nH]c2c1 | -5.1 | -1.7 | 17395* | -2.7 | 6.4 | 0.7
C=CCn1c(O)c(C(C)=NCCN2CCOCC2)c(=O)[nH]c1=O | 2.9 | 3.2 | 21797* | 5.0 | 5.3 | -0.2
COc1cc(Cn2c3ccc(NC(=O)CC(C)(C)C)cc3c(=O)n2C)ccc1F | -6.8 | -0.5 | 4067 | 0.8 | 17.7 | 178.2*
S=c1[nH]nc(-c2ccco2)n1/N=C/c1cccs1 | -6.4 | -0.2 | 2623 | -1.9 | 7.9 | -5.5
Nc1nnc(CC(=O)N/N=C\c2ccc(-c3cccc(Cl)c3)o2)s1 | -5.6 | 0.4 | 5602 | -4.8 | 33.1* | -2.6
Cc1noc(/C=C/N(C)C)c1S(=O)(=O)N1CCCC(C(=O)NC(C)c2ccccc2)C1 (stereo unspecified) | 15.7 | 1.2 | 10502 | -0.2 | 37.2* | 0.4
COc1cccc(OC)c1-c1nn2c(-c3ccccc3Cl)nnc2s1 | 1.7 | 0.3 | 21844* | 0.2 | 10.9 | 3.0
O=C(CSc1nc2ccccc2c(=O)n1NC(=O)Cc1ccccc1)NCc1ccccc1 | -7.4 | -1.6 | 23372* | 0.5 | 5.8 | 1.2
COc1ccccc1NC(=O)c1ccc(Br)o1 | -13.8 | -0.8 | 4730 | 1.3 | -8.0 | 1.5
CCN(CC)c1ccc(NC(=O)c2ccco2)c(C)c1 | -1.2 | 0.2 | 8082 | 2.0 | 12.8 | 2.6
Cc1[nH]nc2c1C(c1ccco1)C(C#N)=C(N)O2 (stereo unspecified) | -5.5 | 0.2 | 1949 | 1.0 | 11.3 | -1.6
COc1ccc(CCNC(=O)c2ccc3nc4cc(Cl)ccc4c(=O)n3c2)cc1OC | -15.9 | 0.4 | 3592 | -2.8 | 5.2 | 11.2
Cc1ccc(OCCOC(=O)CN2C(=O)NC3(CCCC3)C2=O)cc1 | -7.9 | -2.5 | 4985 | 0.8 | -10.0 | 0.4
COCCCNC(=O)C1C2C=CC3(CN(Cc4ccc(C)cc4)C(=O)C13)O2 (stereo unspecified) | -0.6 | -1.0 | 23422* | -2.3 | 6.8 | 0.9
SMILES | BoNT-F LC inh | BoNT-A LC inh2 | Bead autofluor | Anthrax LF inh2 | GDH-TPI inh | Mtb FBA inh
CCCNC(=O)[C@@H]1CCCN1C(=O)C1CCN(S(=O)(=O)c2ccc(C)cc2)CC1 | -1.7 | -1.7 | 4676 | 1.9 | -2.6 | 4.2
O=c1oc2c(CN3CCOCC3)c(O)c(Cl)cc2c2c1CCC2 | -3.1 | 0.1 | 2598 | 1.2 | 15.6 | x
Cc1nc(N)[nH]c(=O)c1CCC(=O)OCC(C)C | -2.6 | -1.5 | 23221* | -2.5 | -12.2 | 2.3
O=S(=O)(NCc1cccs1)c1cccc2cccnc12 | -2.8 | -2.2 | 17165* | 0.1 | 5.0 | 0.6
COc1ccccc1/C=C/C(=O)c1ccc(Cl)cc1 | -2.4 | -2.1 | 24068* | -1.7 | 15.5 | 1.4
COc1ccc(-c2c3c(=O)n(C)c(=O)n(C)c3cn2-c2ccccc2)cc1 | -11.8 | -0.2 | 2852 | -1.4 | 7.8 | 3.9
CC(=O)c1ccc(N2CCN(C(=O)C3CCCN(c4ncnc5c4nc4n5CCCCC4)C3)CC2)cc1 (stereo unspecified) | 0.5 | 0.0 | 4352 | -0.6 | 31.0* | 2.8
O=C(c1ccccc1F)c1cn(Cc2ccccc2)c2ccccc12 | 0.0 | -0.1 | 22262* | -2.4 | 14.2 | 1.9
O=C(Nc1cccc2ccccc12)c1cccc([N+](=O)[O-])c1 | -18.5 | -5.3 | 3747 | 3.3 | -7.9 | 2.1
CCn1cc(C(=O)NCC(C)C)c(=O)c2cc(F)c(N3CCN(C(=O)c4ccco4)CC3)cc21 | 9.7 | 1.2 | 4141 | -2.6 | 0.7 | 11.4
O=C(Cc1csc(Nc2nc(=S)[nH]c3ccccc23)n1)NCCCN1CCN(c2ccccc2F)CC1 | -1.6 | 1.3 | 3532 | -3.5 | 15.6 | -1.1
O=c1cc(-c2ccccc2)c2cc(Cl)c(O)c(CN3CCOCC3)c2o1 | 1.0 | 0.2 | 3541 | -11.3 | 7.2 | 8.6
CN(Cc1nc(-c2cccnc2)no1)S(=O)(=O)c1ccccc1 | 7.1 | 0.0 | 2859 | 0.6 | -3.9 | 1.3
Cc1ccc(C(=O)N2CCSCC2)cc1 | 0.4 | 0.7 | 20353* | -2.6 | -2.5 | 0.4
C/C(=N\NC(=O)c1ccc(N/N=C(\C)c2ccc(O)cc2)cc1)c1ccc(O)cc1 | -13.4 | -3.1 | 5882 | -6.0 | 46.1* | 2.3
Cc1cc(S(=O)(=O)Nc2c(C)ccc3nsnc23)ccc1F | 3.3 | 1.2 | 16194* | 2.4 | 14.3 | 1.8
O=C(/C=C/c1ccc(-c2cccc([N+](=O)[O-])c2)o1)N1CCOCC1 | -4.5 | 0.2 | 6553 | 1.5 | 37.6* | 0.1
CCOC(=O)N1CCN(C(=O)c2ccc(Cl)c(S(=O)(=O)N3CCCC3)c2)CC1 | 1.7 | -2.2 | 4540 | -0.1 | 0.7 | 5.0
CCc1c(C)c2cc(Cl)c(O)c(CN3CCCCC3)c2oc1=O | -11.4 | -0.9 | 5391 | -6.4 | 1.6 | +
O=C(CNC(=O)Cc1ccccc1)NCC(=O)OCc1ccc(C(=O)c2ccccc2)cc1 | -2.8 | -1.4 | 16310* | -7.1 | 8.6 | -1.1
S=c1nc(-c2sccc2OCc2ccc(Cl)cc2Cl)[nH][nH]1 | 2.9 | 0.3 | 4127 | -8.6 | 6.2 | 0.4
CCc1c(C)c(C#N)c2nc3ccccc3n2c1NC | -7.7 | 1.1 | 2945 | 0.2 | 4.4 | 3.1
CCOC(=O)Cc1csc(NC(=O)c2ccc(S(=O)(=O)N(CCOC)CCOC)cc2)n1 | 1.5 | 0.0 | 2149 | 1.5 | 13.7 | -3.8
